A number with no mark means an inactive call.
Tested on: Vero E6 infected with SARS-CoV-2
Test: inhibition of SARS-CoV-2 cytopathic effect; higher = more antiviral protection, active = above 15
Details: 48 h

O=C(O)CNC(=O)c1c(O)c2ccccc2n(Cc2ccccc2)c1=O
inhibition of SARS-CoV-2 cytopathic effect (1 nM): -0.58%
inhibition of SARS-CoV-2 cytopathic effect (8.33 nM): -1.09%
inhibition of SARS-CoV-2 cytopathic effect (100 nM): 0.41%
inhibition of SARS-CoV-2 cytopathic effect (833.33 nM): -0.62%
inhibition of SARS-CoV-2 cytopathic effect (10000 nM): -1.13%

N#CC(Cc1ccc(O)cc1)c1ccc(O)cc1 (stereo not given) [diarylpropionitrile]
inhibition of SARS-CoV-2 cytopathic effect (1 nM): -1.07%
inhibition of SARS-CoV-2 cytopathic effect (8.33 nM): 1.57%
inhibition of SARS-CoV-2 cytopathic effect (100 nM): -1.11%
inhibition of SARS-CoV-2 cytopathic effect (833.33 nM): -3.56%
inhibition of SARS-CoV-2 cytopathic effect (10000 nM): -1.54%

CC(=O)Nc1cccc(Nc2ncnc(N3CCC(OCc4ccc(OC(F)(F)F)cc4)CC3)n2)c1C
inhibition of SARS-CoV-2 cytopathic effect (1 nM): 0.94%
inhibition of SARS-CoV-2 cytopathic effect (8.33 nM): -3.45%
inhibition of SARS-CoV-2 cytopathic effect (100 nM): -5.16%
inhibition of SARS-CoV-2 cytopathic effect (833.33 nM): -2.26%
inhibition of SARS-CoV-2 cytopathic effect (10000 nM): 1.6%

Clc1ccc(Cn2c(CN3CCCC3)nc3ccccc32)cc1 [clemizole]
inhibition of SARS-CoV-2 cytopathic effect (1 nM): -3.82%
inhibition of SARS-CoV-2 cytopathic effect (8.33 nM): -2.64%
inhibition of SARS-CoV-2 cytopathic effect (100 nM): -3.58%
inhibition of SARS-CoV-2 cytopathic effect (833.33 nM): -3.06%
inhibition of SARS-CoV-2 cytopathic effect (10000 nM): -6.74%

Cc1cc(C)c2c(c1)[C@@H](N(Cc1cc(C(F)(F)F)cc(C(F)(F)F)c1)c1nnn(C)n1)CCCN2C[C@H]1CC[C@H](C(=O)O)CC1 [evacetrapib]
inhibition of SARS-CoV-2 cytopathic effect (1 nM): 2.13%
inhibition of SARS-CoV-2 cytopathic effect (8.33 nM): -0.17%
inhibition of SARS-CoV-2 cytopathic effect (100 nM): -3.28%
inhibition of SARS-CoV-2 cytopathic effect (833.33 nM): -0.14%
inhibition of SARS-CoV-2 cytopathic effect (10000 nM): 3.85%

Cc1sc(C)c(C(=O)NC2(c3ccc(C(=O)O)cc3)CC2)c1Cc1ccc(C(F)(F)F)cc1
inhibition of SARS-CoV-2 cytopathic effect (1 nM): -1.32%
inhibition of SARS-CoV-2 cytopathic effect (8.33 nM): -0.56%
inhibition of SARS-CoV-2 cytopathic effect (100 nM): -0.49%
inhibition of SARS-CoV-2 cytopathic effect (833.33 nM): -1.38%
inhibition of SARS-CoV-2 cytopathic effect (10000 nM): 1.12%

O=C(Nc1ccccc1)N1CCN(c2nc(-c3ccccc3)ns2)CC1
inhibition of SARS-CoV-2 cytopathic effect (1 nM): 1.74%
inhibition of SARS-CoV-2 cytopathic effect (8.33 nM): 1.97%
inhibition of SARS-CoV-2 cytopathic effect (100 nM): 2.17%
inhibition of SARS-CoV-2 cytopathic effect (833.33 nM): 0.01%
inhibition of SARS-CoV-2 cytopathic effect (10000 nM): -2.23%

CCc1cncnc1N1CCN(Cc2nc3cc(C(F)(F)F)ccc3[nH]2)CC1
inhibition of SARS-CoV-2 cytopathic effect (1 nM): 1.34%
inhibition of SARS-CoV-2 cytopathic effect (8.33 nM): -0.7%
inhibition of SARS-CoV-2 cytopathic effect (100 nM): 1.45%
inhibition of SARS-CoV-2 cytopathic effect (833.33 nM): 8.5%
inhibition of SARS-CoV-2 cytopathic effect (10000 nM): -4.66%

Cc1cccc(NC(=O)c2ccc(C(F)(F)F)cc2C(=O)O)n1
inhibition of SARS-CoV-2 cytopathic effect (1 nM): 0.74%
inhibition of SARS-CoV-2 cytopathic effect (8.33 nM): 0.28%
inhibition of SARS-CoV-2 cytopathic effect (100 nM): 1.41%
inhibition of SARS-CoV-2 cytopathic effect (833.33 nM): 0.88%
inhibition of SARS-CoV-2 cytopathic effect (10000 nM): 2.54%

OC(c1ccccc1)(c1ccccc1)C1CCNCC1 [azacyclonol]
inhibition of SARS-CoV-2 cytopathic effect (1 nM): -0.3%
inhibition of SARS-CoV-2 cytopathic effect (8.33 nM): 1.56%
inhibition of SARS-CoV-2 cytopathic effect (100 nM): -2.53%
inhibition of SARS-CoV-2 cytopathic effect (833.33 nM): -0.09%
inhibition of SARS-CoV-2 cytopathic effect (10000 nM): -3.58%

Cc1c(-c2ccc(-c3ccccc3F)cc2)nc2ccc(F)cc2c1C(=O)O [brequinar]
inhibition of SARS-CoV-2 cytopathic effect (1 nM): 0.47%
inhibition of SARS-CoV-2 cytopathic effect (8.33 nM): -5.34%
inhibition of SARS-CoV-2 cytopathic effect (100 nM): -4.42%
inhibition of SARS-CoV-2 cytopathic effect (833.33 nM): -4.61%
inhibition of SARS-CoV-2 cytopathic effect (10000 nM): -4.4%

COc1cc(CNC(=O)CCCC/C=C/C(C)C)ccc1O [capsaicin]
inhibition of SARS-CoV-2 cytopathic effect (1 nM): 0.65%
inhibition of SARS-CoV-2 cytopathic effect (8.33 nM): 0.89%
inhibition of SARS-CoV-2 cytopathic effect (100 nM): 1.27%
inhibition of SARS-CoV-2 cytopathic effect (833.33 nM): -1.15%
inhibition of SARS-CoV-2 cytopathic effect (10000 nM): 2.73%

Cc1ccccc1C(=O)Nc1ccc(C(=O)N2CCCC(O)c3cc(Cl)ccc32)c(C)c1 (stereo not given) [tolvaptan]
inhibition of SARS-CoV-2 cytopathic effect (1 nM): 1.52%
inhibition of SARS-CoV-2 cytopathic effect (8.33 nM): 1.94%
inhibition of SARS-CoV-2 cytopathic effect (100 nM): 0.74%
inhibition of SARS-CoV-2 cytopathic effect (833.33 nM): -1.55%
inhibition of SARS-CoV-2 cytopathic effect (10000 nM): 1.54%

CCn1cc(C(=O)O)c(=O)c2cc3c(cc21)OCO3 [oxolinic-acid]
inhibition of SARS-CoV-2 cytopathic effect (1 nM): -1.5%
inhibition of SARS-CoV-2 cytopathic effect (8.33 nM): 0.26%
inhibition of SARS-CoV-2 cytopathic effect (100 nM): -1.8%
inhibition of SARS-CoV-2 cytopathic effect (833.33 nM): -0.9%
inhibition of SARS-CoV-2 cytopathic effect (10000 nM): -3.06%

COc1cc(N2CCN(C)CC2)ccc1Nc1nccc(-c2cn(C)c3cnccc23)n1
inhibition of SARS-CoV-2 cytopathic effect (1 nM): 0.14%
inhibition of SARS-CoV-2 cytopathic effect (8.33 nM): -0.24%
inhibition of SARS-CoV-2 cytopathic effect (100 nM): 2.63%
inhibition of SARS-CoV-2 cytopathic effect (833.33 nM): -0.7%
inhibition of SARS-CoV-2 cytopathic effect (10000 nM): 40.7% (active)

COC(=O)Nc1nc2cc(Sc3ccccc3)ccc2[nH]1 [fenbendazole]
inhibition of SARS-CoV-2 cytopathic effect (1 nM): 0.07%
inhibition of SARS-CoV-2 cytopathic effect (8.33 nM): -1.31%
inhibition of SARS-CoV-2 cytopathic effect (100 nM): 0.21%
inhibition of SARS-CoV-2 cytopathic effect (833.33 nM): 0.61%
inhibition of SARS-CoV-2 cytopathic effect (10000 nM): -0.61%

O=C(CCc1ccc(O)cc1)c1c(O)cc(O)cc1O[C@@H]1O[C@H](CO)[C@@H](O)[C@H](O)[C@H]1O [phlorizin]
inhibition of SARS-CoV-2 cytopathic effect (1 nM): -2.08%
inhibition of SARS-CoV-2 cytopathic effect (8.33 nM): 0%
inhibition of SARS-CoV-2 cytopathic effect (100 nM): -10.3%
inhibition of SARS-CoV-2 cytopathic effect (833.33 nM): 0.18%
inhibition of SARS-CoV-2 cytopathic effect (10000 nM): 1.43%

Cc1cn(C[C@H](N)C(=O)O)c(=O)n(Cc2ccsc2C(=O)O)c1=O
inhibition of SARS-CoV-2 cytopathic effect (1 nM): 1.18%
inhibition of SARS-CoV-2 cytopathic effect (8.33 nM): 1.91%
inhibition of SARS-CoV-2 cytopathic effect (100 nM): -1.21%
inhibition of SARS-CoV-2 cytopathic effect (833.33 nM): 0.03%
inhibition of SARS-CoV-2 cytopathic effect (10000 nM): 2.18%

C#C[C@]1(O)CC[C@H]2[C@@H]3CCc4cc(O)ccc4[C@H]3CC[C@@]21C
inhibition of SARS-CoV-2 cytopathic effect (1 nM): 0.97%
inhibition of SARS-CoV-2 cytopathic effect (8.33 nM): 0.51%
inhibition of SARS-CoV-2 cytopathic effect (100 nM): 6.67%
inhibition of SARS-CoV-2 cytopathic effect (833.33 nM): 3.6%
inhibition of SARS-CoV-2 cytopathic effect (10000 nM): 7.74%

— the supplement of paper PMC13380429
